Experimental data reported in PubChem BioAssay (NCI).
The panel holds about 79,000 compounds, 15% with a hit somewhere; the sample as a whole holds those more often. Values without a mark were called inactive. Calls of active or inactive are those of the source. No stated cut-off is given here; in the data, active means growth inhibition above about 70%; inactive means the rest.

Key:
[1] = NCI Yeast Anticancer Drug Screen. Data for the rad50 strain (AID 155);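 further: 0% = growth of vehicle-only cultures of the same strain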; settings: S. cerevisiae rad50 strain growth inhibition, hits give high values
Method in brief: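 DNA repair mutant yeast, compound exposure, growth read-out; inhibition is taken relative to vehicle.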

[2] = NCI Yeast Anticancer Drug Screen. Data for the mec2-1 strain (AID 157); settings: S. cerevisiae mec2-1 strain, hits give high values
Method in brief: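 Growth inhibition is read against vehicle-treated controls after compound exposure of the mec2-1 yeast strain, which is defective in DNA damage repair or cell cycle control.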

[3] = NCI Yeast Anticancer Drug Screen. Data for the sgs1 mgt1 strain (AID 161);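 further: 0% = growth of cultures given vehicle only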; settings: S. cerevisiae sgs1 mgt1 strain, hits give high values
Method in brief: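 Compounds are added to genetically altered yeast, and growth is compared with cultures given vehicle alone to give percent inhibition.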

[4] = NCI Yeast Anticancer Drug Screen. Data for the cln2 rad14 strain (AID 165);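 further: 0% = growth equal to vehicle treated cultures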; settings: S. cerevisiae cln2 rad14 strain, hits give high values
Method in brief: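 Growth inhibition, relative to vehicle-treated controls, is the read-out. The test organism is a yeast strain with defined genetic alterations, cln2 rad14.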

[5] = NCI Yeast Anticancer Drug Screen. Data for the bub3 strain (AID 167); settings: S. cerevisiae bub3 mutant strain, hits give high values
Method in brief: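 In this screen, a yeast mutant lacking normal mitotic checkpoint function is challenged with compound. Relative growth versus vehicle gives the inhibition value.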

[6] = NCI Yeast Anticancer Drug Screen. Data for the wt2 strain (AID 169);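 further: 0% = growth of vehicle-treated yeast cultures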; settings: S. cerevisiae wt2 strain growth inhibition, hits give high values
Method in brief: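 Compound exposure of yeast; growth compared with vehicle controls; inhibition reported.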

[7] = NCI Yeast Anticancer Drug Screen. Data for the mlh1 rad18 strain (AID 175); settings: S. cerevisiae mlh1 rad18 strain growth inhibition, hits give high values
Method in brief: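 Cells of a genetically altered yeast strain, deficient in DNA damage repair, were treated with compound. Their growth was then compared with that of vehicle-treated cultures to give inhibition.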

[8] = at 5.0 µM (retest, dose inferred, filed as 0.5)
[9] = at 50.0 µM (retest, dose inferred, filed as 5.0)

With `O=C1NC(=S)NC(=O)C1=C/C=C/c1ccccc1` the growth inhibition [1, 8] was 33%, the growth inhibition [1, 9] was 40% and the growth inhibition ([1]; at 50.0 µM) was 73% (active). It also gave a growth inhibition [2, 8] of 40%, a growth inhibition [2, 9] of 32% and a growth inhibition ([2]; at 50.0 µM) of 46.6%. For the same molecule, the growth inhibition [3, 8] was 4%, the growth inhibition [3, 9] was 89% (active) and the growth inhibition ([3]; at 50.0 µM) was 79.7% (active). The growth inhibition [4, 8] was 44%, the growth inhibition [4, 9] was 89% (active) and the growth inhibition ([4]; at 50.0 µM) was 31.8%. The growth inhibition [5, 8] was 26%, the growth inhibition [5, 9] was 84% (active) and the growth inhibition ([5]; at 50.0 µM) was 73.7% (active). For the same molecule, the growth inhibition ([6]; at 1.2 µM) was -15%, the growth inhibition ([6]; at 3.7 µM) was -3% and the growth inhibition ([6]; at 11.0 µM) was 2%. For the same molecule, the growth inhibition ([6]; at 33.0 µM) was 46%, the growth inhibition ([6]; at 100.0 µM) was 98% (active) and the growth inhibition [7, 8] was 29%. For the same molecule, the growth inhibition [7, 9] was 33% and the growth inhibition ([7]; at 50.0 µM) was 69.7%.
In the case of `CCCCCCC1CCC2CCCC(C)N12` (stereo unspecified), the growth inhibition [1, 8] is reported as -5%, the growth inhibition [1, 9] is reported as 67% and the growth inhibition ([1]; at 50.0 µM) is reported as 85.3% (active). The growth inhibition [2, 8] was -4%, the growth inhibition [2, 9] was 25% and the growth inhibition ([2]; at 50.0 µM) was 70.8% (active). The growth inhibition [3, 8] was 10%, the growth inhibition [3, 9] was 68% and the growth inhibition ([3]; at 50.0 µM) was 88.2% (active). The growth inhibition [4, 8] was 14%, the growth inhibition [4, 9] was 43% and the growth inhibition ([4]; at 50.0 µM) was 71.1% (active). For the same molecule, the growth inhibition [5, 8] was -19%, the growth inhibition [5, 9] was 74% (active) and the growth inhibition ([5]; at 50.0 µM) was 89% (active). For the same molecule, the growth inhibition [7, 8] was 2%, the growth inhibition [7, 9] was 57% and the growth inhibition ([7]; at 50.0 µM) was 74.9% (active).
In the case of `N#Cc1ccc([Se]c2ccccc2)cc1`, the growth inhibition [1, 8] is reported as 91% (active), the growth inhibition [1, 9] is reported as 96% (active) and the growth inhibition ([1]; at 50.0 µM) is reported as 73.9% (active). The growth inhibition [2, 8] was 95% (active), the growth inhibition [2, 9] was 96% (active) and the growth inhibition ([2]; at 50.0 µM) was 54.1%. For the same molecule, the growth inhibition [3, 8] was -1%, the growth inhibition [3, 9] was 67% and the growth inhibition ([3]; at 50.0 µM) was 72.3% (active). The growth inhibition [4, 8] was 33%, the growth inhibition [4, 9] was 73% (active) and the growth inhibition ([4]; at 50.0 µM) was 57%. For the same molecule, the growth inhibition [5, 8] was 40%, the growth inhibition [5, 9] was 84% (active) and the growth inhibition ([5]; at 50.0 µM) was 77.9% (active). It also gave a growth inhibition ([6]; at 1.2 µM) of 10%, a growth inhibition ([6]; at 3.7 µM) of 13% and a growth inhibition ([6]; at 11.0 µM) of 6%. The growth inhibition ([6]; at 33.0 µM) was 28%, the growth inhibition ([6]; at 100.0 µM) was 63% and the growth inhibition [7, 8] was 89% (active). The growth inhibition [7, 9] was 97% (active) and the growth inhibition ([7]; at 50.0 µM) was 56%.
With `[Cl][Sn]([Cl])([c]1ccccc1)[c]1ccccc1.c1ccncc1.c1ccncc1` the growth inhibition [1, 8] was 93% (active), the growth inhibition [1, 9] was 97% (active) and the growth inhibition ([1]; at 50.0 µM) was 98% (active). For the same molecule, the growth inhibition [2, 8] was 61%, the growth inhibition [2, 9] was 99% (active) and the growth inhibition ([2]; at 50.0 µM) was 99.1% (active). The growth inhibition [3, 8] was 94% (active), the growth inhibition [3, 9] was 99% (active) and the growth inhibition ([3]; at 50.0 µM) was 99% (active). For the same molecule, the growth inhibition [4, 8] was 71% (active), the growth inhibition [4, 9] was 98% (active) and the growth inhibition ([4]; at 50.0 µM) was 98.8% (active). The growth inhibition [5, 8] was 92% (active), the growth inhibition [5, 9] was 98% (active) and the growth inhibition ([5]; at 50.0 µM) was 97.9% (active).
With `CC(=O)[O][Hg][c]1c(C)c(C)c(C)c(C)c1C` the growth inhibition [1, 8] was 98% (active), the growth inhibition [1, 9] was 97% (active) and the growth inhibition ([1]; at 50.0 µM) was 87.5% (active). For the same molecule, the growth inhibition [2, 8] was 98% (active), the growth inhibition [2, 9] was 97% (active) and the growth inhibition ([2]; at 50.0 µM) was 90.1% (active). The growth inhibition [3, 8] was 99% (active), the growth inhibition [3, 9] was 98% (active) and the growth inhibition ([3]; at 50.0 µM) was 90.7% (active). The growth inhibition [4, 8] was 98% (active), the growth inhibition [4, 9] was 98% (active) and the growth inhibition ([4]; at 50.0 µM) was 89.8% (active). The growth inhibition [5, 8] was 98% (active), the growth inhibition [5, 9] was 97% (active) and the growth inhibition ([5]; at 50.0 µM) was 88.5% (active). The growth inhibition [7, 8] was 98% (active) and the growth inhibition [7, 9] was 96% (active).
In the case of `O=[N+]([O-])O.O=[N+]([O-])O.[NH-]C1CCCCC1[NH-].[Pt+2]` (stereo unspecified), the growth inhibition [1, 8] is reported as 33%, the growth inhibition [1, 9] is reported as 96% (active) and the growth inhibition ([1]; at 50.0 µM) is reported as 52.1%. For the same molecule, the growth inhibition [2, 8] was 25%, the growth inhibition [2, 9] was 95% (active) and the growth inhibition ([2]; at 50.0 µM) was 90.7% (active). For the same molecule, the growth inhibition [3, 8] was 57%, the growth inhibition [3, 9] was 100% (active) and the growth inhibition ([3]; at 50.0 µM) was 79.5% (active). The growth inhibition [4, 8] was 45%, the growth inhibition [4, 9] was 97% (active) and the growth inhibition ([4]; at 50.0 µM) was 86.4% (active). For the same molecule, the growth inhibition [5, 8] was 56%, the growth inhibition [5, 9] was 100% (active) and the growth inhibition ([5]; at 50.0 µM) was 88.9% (active).
For `CC(=O)OC1C(=O)OCC23CCC4(C)OC4C2OC2CC(OC(=O)/C=C/C=C/C(=O)OCCC1C)C3(C)C21CO1` (stereo unspecified), the growth inhibition [1, 8] was 99% (active), the growth inhibition [1, 9] was 99% (active) and the growth inhibition ([1]; at 50.0 µM) was 92.6% (active). The growth inhibition [2, 8] was 100% (active), the growth inhibition [2, 9] was 100% (active) and the growth inhibition ([2]; at 50.0 µM) was 93.8% (active). The growth inhibition [3, 8] was 99% (active), the growth inhibition [3, 9] was 99% (active) and the growth inhibition ([3]; at 50.0 µM) was 93.8% (active). The growth inhibition [4, 8] was 98% (active), the growth inhibition [4, 9] was 98% (active) and the growth inhibition ([4]; at 50.0 µM) was 92.5% (active). For the same molecule, the growth inhibition [5, 8] was 99% (active), the growth inhibition [5, 9] was 98% (active) and the growth inhibition ([5]; at 50.0 µM) was 92.6% (active).
